# Screening results: PubChem BioAssay, National Center for Advancing Translational Sciences (NCATS)
# Compounds with a hit are over-represented: about 14% of the library has one in this group of screens.
# HCV inh: qHTS Assay for Inhibitors of Hepatitis C Virus (HCV). Huh7.5.1 HCVcc-Cre infection, luciferase reporter, 44 h. Potency, µM (series often up to 41.8 µM), for inactives: top-dose activity change, negative = inhibition, most hits filed as inhibitors. 3.4% of 340,000 active; further: potency means the concentration at half of the fitted maximal effect
#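 Cells (1,000/well) were plated 4 h before compound, then infected with HCVcc-Cre virus (~0.5 moi). After 44 h further culture, infection was read as luciferase luminescence following a 15 min substrate incubation at room temperature.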
# Pf growth 48h: Primary qHTS for delayed death inhibitors of the malarial parasite plastid, 48 hour incubation | P. falciparum luciferase growth in erythrocytes, 48 h | Potency, µM (top dose mostly 28.7 µM), for inactives: top-dose activity change, negative = inhibition, actives largely listed as inhibitors | 5.9% of 310,000 active; further: potency means the concentration at half of the fitted maximal effect
#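 Luminescence readout; reporter = integrated firefly luciferase in P. falciparum. RBC culture at 2% hematocrit, 0.1% parasitemia final, 37 C/5% CO2; decreased signal taken as growth inhibition.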
# LASV entry inh: qHTS for Inhibitors of binding or entry into cells for Lassa Virus; AID 540256, 2011; 1.2% of 300,000 active; Potency, µM (top dose mostly 37.9 µM), for the others: at the highest dose activity change, negative = inhibition, hits mostly inhibitors; Lassa virus pseudotype entry inhibition, cell reporter; calls by dose curve; tested in HEK293 cells; further: potency means the concentration at half of the fitted maximal effect; nearly all actives have a fitted effect of over 50% in size
# MARV entry inh: qHTS for inhibitors of binding or entry into cells for Marburg Virus | Marburg virus pseudotyped entry inhibition, cell reporter | Potency, µM (series often up to 37.8 µM), for the others: top-dose activity change, negative = inhibition, usual class: inhibitors | 1.8% of 300,000 active | AID 540276, 2011; calls by dose curve; tested in HEK293 cells; further: potency means the concentration at half of the fitted maximal effect
# HCMV antiviral: qHTS Assay for inhibitors of the human cytomegalovirus (HCMV); activity change, negative = inhibition, % at 57.5 µM; AID 1259415, 2018; HFF cells, HCMV-luciferase reporter, 72 h; active compounds read low; 4.5% of 410,000 active; in the data active means activity change below about -60%; inconclusive means no clear call, values can overlap the other calls; inactive means above about -39%
#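 After 16 h attachment at 37C, HFF cells received test compound and HCMV-luciferase (1 PFU/cell); reporter luminescence read 72 h later, data normalized against buffer-only and known inhibitor Salinomycin.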
# Pf growth 96h: Primary qHTS for delayed death inhibitors of the malarial parasite plastid, 96 hour incubation | 6.9% of 320,000 active | P. falciparum luciferase reporter growth, 96 h | Potency, µM (series often up to 28.7 µM), without a hit: at the top dose activity change, negative = inhibition, actives largely listed as inhibitors; further: potency means the concentration at half of the fitted maximal effect
#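 Compounds incubated with erythrocytes infected by luciferase-expressing P. falciparum (2% hematocrit, 0.05% parasitemia final) for 96 hours, 37 C in 5% CO2. Growth inhibition scored as decreased luciferase luminescence.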
# Numbers without * were called inactive; ? = inconclusive; nt = no result given; + = active, no number; [ ] = another dose, or the depositor's remark. Unless noted, the call rests on the fitted dose curve; in most records, active means well fitted inhibition curve with a large enough effect; inconclusive means small, poorly fitted or top-dose-only effect, or another doubt; inactive means no such curve, though single readings can be large or run the other way. On the % scale 0 is the no-effect control and ±100 the full control effect.
SMILES,HCV inh,Pf growth 48h,LASV entry inh,MARV entry inh,HCMV antiviral,Pf growth 96h
COc1ccc(CNC(=O)Cn2c(=O)nc(-c3ccccc3)c3cc(Cl)ccc32)cc1OC,nt,nt,?,nt,9.0,nt
O=C(CN(c1cc(C(F)(F)F)ccc1Cl)S(=O)(=O)c1ccccc1)NCCc1ccccc1,nt,nt,-1.8%[46.1 µM],-5.9%[46.1 µM],-70.4*,nt
CC(=O)N1CCN(c2ccc(NC(=O)c3ccc4c(c3)OCO4)cc2)CC1,10.2%,2.5%,3.3%,-8.2%,31.2,-24.9%
Clc1ccccc1/C=C/c1ccnc2ccccc12,?,1.4%,nt,nt,25.4,?
CCCC(=O)NNC(=O)CCC(=O)NCc1ccccc1,-4.4%,36.0%,-7.4%,-0.4%,-7.8,37.2%
O=C(NCCc1ccncc1)c1ccc2nc(Cc3cccc(Cl)c3)oc2c1,-6.9%,10.3%,5.9%,-8.9%,-70.2*,-44.3%
COc1ccc(NC(=O)CSC2=Nc3ccccc3C3=NC(CCC(=O)NCCc4ccccc4)C(=O)N23)cc1 (stereo not given),nt,nt,1.7%[46.1 µM],nt,-10.4,nt
NSc1nc(N)c2nc(-c3ccccc3)c(-c3ccccc3)nc2n1,-10.0%,-6.5%,-4.7%,-16.1%[46.1 µM],32.2,?
N#Cc1c(-c2ccccc2)nc2n(-c3ccccc3)nc(C(=O)Nc3ccccc3)n2c1=O,-19.7%,nt,5.1%,12.2%,-9.9,0.738µM*
CC(C)Cc1nc(SCC(=O)N2CCOCC2)c2c(=O)n(C)c(=O)n(C)c2n1,-13.0%,29.4%,nt,nt,8.1,?
O=C(c1ccc(N2C(=O)c3ccccc3C2=O)cc1)N1CCN(S(=O)(=O)c2ccccc2F)CC1,nt,nt,nt,nt,-6.5,nt
O=C(NCc1ccc2c(c1)OCO2)C1CCN(c2ccc(S(=O)(=O)N3CCCC3)cc2)CC1,?,10.4µM*,?,?,?,67.9%
CN(C)C(=O)CCc1ccc2c3c([nH]c2c1)[C@]1(C)[C@@H](C(=O)N2CCCCC2)C[C@H](CC(=O)NCCN2CCOCC2)C(=O)N1CC3,?,nt,nt,8.8%,-19.5,nt
COc1cc2c(c(OC)c1OC)-c1ccc(NC(=O)c3ccccc3)c(=O)cc1[C@@H](NC(C)=O)CC2,14.2%,9.28µM*,20.2%,19.4%[46.1 µM],-88.5*,?
CCOC(=O)c1cnc2ccc(OCC)cc2c1N1CCN(C)CC1,?,8.28µM*,-3.7%,?,13.9,0.0%
CCOc1ccc(-n2c(Cc3ccccc3)nnc2SCc2nc(-c3ccccc3OC)no2)cc1,nt,nt,?,?,-17.4,nt
O=C1CCCc2ccccc2N1Cc1c(Cl)cccc1Cl,-18.8%,-24.4%,-13.9%,-7.0%,-21.3,0.9%
COC(=O)C[C@H]1CC[C@H](NS(=O)(=O)c2cn(C)cn2)[C@@H](CO)O1,nt,nt,nt,nt,-9.8,nt
C=CCNC(=O)c1ccc(N(C)S(=O)(=O)c2ccc(OC)cc2)cc1,-4.6%,nt,-3.7%,25.5%,-14.0,?
Cc1cccc(-c2ccc3[nH]c4c(c3c2)CCN2C[C@@H]([C@H](C)O)[C@@H](N(C)C(=O)Nc3ccc(F)cc3)C[C@@H]42)c1,nt,nt,nt,nt,-6.0,nt
C/C(=N\NC(=O)c1sccc1C)c1ccncc1,4.6%,98.3%,-1.0%[46.1 µM],17.4%[46.1 µM],71.8,7.38µM*
CCCOC(=O)c1ccc(Oc2c(-c3ccc(OCC)cc3O)n[nH]c2C)cc1,?,5.22µM*,?,?,-97.6*,-7.5%
O=c1nc2onnc2c(C=NO)[nH]1,2.1%,nt,0.2%,16.3%,-1.7,nt
Cc1ccn2c(Nc3ccc4c(c3)OCO4)c(-c3ccc(C)o3)nc2c1,nt,nt,-15.8%[46.1 µM],?,-8.5,nt
c1ccc(Nc2nc(N3CCCCC3)nc(N3CCNCC3)n2)cc1,?,?,?,7.3µM*,16.2,?
SMILES,HCV inh,Pf growth 48h,LASV entry inh,MARV entry inh,HCMV antiviral,Pf growth 96h
COC(=O)c1ccccc1NC(=O)c1ccc2c(c1)CCN2S(=O)(=O)c1ccc(C)cc1,nt,nt,1.1%[46.1 µM],6.5%[46.1 µM],-8.0,nt
O=C(Nc1ccccc1)c1cc2ccccc2o1,-4.4%,307.6%,10µM*,?,100.2,159.4%
CC(=O)c1ccc(OCC(O)CN(C)CCOc2ccc(Br)cc2)cc1 (stereo not given),-27.5%,5.5%,?,8.91µM*,-16.4,-0.3%
COc1cc(-c2nc(CN3CCN(CC(C)C)C(=O)[C@@H]3C)c(C)o2)ccc1F,?,9.28µM*,-20.4%[46.1 µM],?,?,-29.3%
C=C(C)c1cccc(C(C)(C)NC(=O)Nc2cccnc2)c1,-7.5%,?,?,?,-9.4,4.65µM*
COc1ccc(OC)c(C(c2nnnn2C2CCCC2)N2CCc3ccccc3C2)c1 (stereo not given),11.2µM*,2.94µM*,?,?,-9.5,23.8%
CCOc1ccc(-c2cn(-c3ccc(C)cc3)c(SCC(=O)Nc3ccc(C)cc3)n2)cc1,nt,nt,-12.9%[46.1 µM],nt,11.3,nt
COc1ccc(Cl)cc1S(=O)(=O)N1CCC(C(=O)NC2CCCC2)CC1,-6.6%,0.0%,?,-11.1%[46.1 µM],-12.3,9.2%
CCc1ccc(NC(=O)CSc2nc3ccccc3c(=O)n2CCC(=O)NC2CCCCC2)cc1,nt,nt,3.1%[46.1 µM],nt,-12.0,nt
Cc1cc([N+](=O)[O-])c2[nH]c(C(=O)N/N=C/c3ccccc3C(=O)O)c(-c3ccccc3)c2c1,?,?,-7.1%,-13.6%,-80.2*,?
Cc1cccc(OCC(=O)Nc2ccc3c(c2)nc(CCN2CCC(C)CC2)n3C)c1,?,?,nt,nt,-69.2*,?
CCN(CC)S(=O)(=O)c1ccc(C(=O)NN(C)C2=NS(=O)(=O)c3ccccc32)cc1,14.3%,-3.2%,9.5%[46.1 µM],-0.1%[46.1 µM],-18.7,?
CCCCCCCCCCCCCCCCCCOCC(O)CO (stereo not given),nt,-17.3%,nt,nt,nt,?
Cc1nn(-c2ccc(C(=O)N3CCN(S(=O)(=O)c4ccccc4C(F)(F)F)CC3)cc2)c(C)c1Cl,-0.1%,13.1µM*,nt,nt,-23.3,?
CN(C)S(=O)(=O)c1cccc(NC(=O)c2cc3ccccc3o2)c1,?,64.3%,1.4%,?,28.6,nt
COc1ccc(/C=C/C(=O)c2ccccc2)cc1Cn1nnc2ccccc21,3.55µM*,?,-22.0%,?,-34.3,?
COc1ccccc1CN(Cc1ccco1)c1cnc(S(C)(=O)=O)nc1C(=O)Nc1cc(C)ccc1C,nt,nt,?,?,-7.1,nt
CCOc1cc(-c2nnc(SCC(=O)NCc3ccccc3)nc2-c2ccc(OC)c(OCC)c2)ccc1OC,nt,nt,?,nt,-74.5*,nt
Cc1nc(COc2ccc(C(=O)NCc3ccccc3CN3CCCCC3)cc2)cs1,?,?,nt,nt,-39.0,?
O=C(Nc1ccc(F)cc1)c1cc2ccccc2o1,-29.7%,186.1%,nt,nt,147.2,?
CCN(C(=O)CSc1ccccn1)C1CCCCC1,0.8%,nt,nt,nt,-28.3,nt
